Several values for one entry are separate records, joined by “and”; a condition that tells them apart may be missing. Equal entries are not always repeated. Inconclusive results are not listed. Where a call stands in place of a potency, no number is given. A structure can be active in one record and inactive in another. Activity calls are given as the source filed them. Unless noted, calls come from the whole dose curve; as a rule, active = well fitted curve in the direction sought with a large enough effect in the repeat runs; inconclusive = weak or mixed curves; inactive = no such curve, though single readings can be large; an effect the other way counts as inactive or inconclusive.
Assays:
[1] = qHTS assay to identify small molecule antagonists of the estrogen receptor alpha (ER-alpha) signaling pathway using the BG1 cell line in the presence of 0.1 nM 17-beta-estradiol - cell viability counter screen (AID 1259241); note: nearly all actives have a fitted effect of over 40% in size
How it was run: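 VM7Luc4E2 cells (endogenous full-length ER-alpha, 4xERE-luciferase), cultured 5 days in charcoal-stripped serum, exposed to compounds with 0.1 nM 17beta-estradiol (final) for 22 hr at 37C. Viability read in same wells as live-cell protease fluorescence after 30 min.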

[2] = qHTS assay to identify small molecule antagonists of the androgen receptor (AR) signaling pathway using the MDA cell line in the presence of 0.5 nM R1881 - cell viability counter screen (AID 1259242); note: nearly all actives have a fitted effect of over 45% in size; note: potency is the fitted concentration of half-maximal effect
How it was run: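 Live-cell protease fluorescence, CellTiter-Fluor, 30 min at 37C. Cells: MDA-kb2, 3,000/well, preincubated 5 hr. Compounds plus 0.5 nM R1881 final, 16 hr, 37C, 0% CO2.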

[3] = target: Androgen receptor (Homo sapiens) (UniProt P10275); assay: qHTS assay to identify small molecule antagonists of the androgen receptor (AR) signaling pathway using the MDA cell line in the presence of 0.5 nM R1881 (AID 1259243); note: nearly all actives have a fitted effect of over 50% in size; note: potency is the fitted concentration of half-maximal effect
How it was run: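 MDA-kb2, MMTV-luc (AR/GR elements); 3,000 cells/well; cpd + 0.5 nM R1881 final; 16 hr 37C, 0% CO2; ONE-Glo 30 min RT; luminescence.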

[4] = qHTS assay to identify small molecule HDAC inhibitors (AID 1259364); note: potency is the fitted concentration of half-maximal effect;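 note: wild-type HCT-116 cells with endogenous class I/II HDAC activity; nearly all actives have a fitted effect of over 45% in size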
How it was run: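 HCT-116 (wild type), 1,500 cells/well, overnight; compound 2 hr 37C 5% CO2; HDAC-Glo I/II reagent 30 min RT; luminescence readout.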

[5] = qHTS assay to identify small molecule HDAC inhibitors - cell viability counter screen (AID 1259365); note: series mostly up to about 92 µM; nearly all actives have a fitted effect of over 50% in size
How it was run: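 Wild-type HCT-116 cells, 1,500/well, cultured overnight, then compound-treated 2 h at 37 C. Viability measured as ATP luminescence with CellTiter-Glo after 30 min at room temperature.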

[6] = qHTS assay to identify small molecule agonists of the sonic hedgehog signaling (Shh) pathway - cell viability counter screen (AID 1259366); note: nearly all actives have a fitted effect of over 50% in size; note: potency is the fitted concentration of half-maximal effect
How it was run: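 NIH/3T3-derived Gli1-Luc reporter cells, 2,000 per well, received compound after 4 h and were treated about 23 h at 37C. Viability measured in the same wells by CellTiter-Fluor fluorescence after 1 h.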

[7] = qHTS assay to identify small molecule antagonists of the sonic hedgehog signaling (Shh) pathway - cell viability counter screen (AID 1259367); note: nearly all actives have a fitted effect of over 55% in size; note: potency is the fitted concentration of half-maximal effect
How it was run: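 Conditioned medium drove Shh signaling in 3T3 Gli1-Luc cells exposed to compounds at 37C and 5% CO2. Viability was determined from CellTiter-Fluor fluorescence, with reagent incubated 1 hr after 23 hr of treatment.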

[8] = qHTS assay to identify small molecule agonists of the sonic hedgehog signaling (Shh) pathway (AID 1259368; calls by dose curve; note: nearly all actives have a fitted effect of over 15% in size; note: potency is the fitted concentration of half-maximal effect)
How it was run: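 Read-out: firefly luciferase luminescence from a Gli1 response element reporter stably integrated in NIH/3T3-derived 3T3Gli1-Luc cells, measured 30 min at room temperature after reagent addition. Compound exposure lasted 24 hr at 37 C, 5% CO2.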

[9] = target: Estrogen receptor (Homo sapiens) (UniProt P03372); assay: qHTS assay to identify small molecule antagonists of the estrogen receptor alpha (ER-alpha) signaling pathway using the BG1 cell line in the presence of 0.1 nM 17-beta-estradiol (AID 1259244); note: nearly all actives have a fitted effect of over 50% in size
How it was run: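 Luminescence after ONE-Glo (30 min, room temperature) measured ERE-luciferase activity in VM7Luc4E2 cells treated 22 h with compound and 0.1 nM final 17beta-estradiol as stimulator.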

[10] = qHTS assay to identify small molecule phospholipidosis (PLD) inducers (AID 1259344; active = well fitted curve in the direction sought with a large enough effect; an effect the other way counts as inactive or inconclusive)
How it was run: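 After 4 h attachment on collagen I, HepG2 cells were dosed with compound alongside LipidTOX Red, kept 24 h at 37 C, fixed, and imaged for lamellar phospholipid pits.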

Estrogen receptor (Homo sapiens), sequence (P03372 whole entry, looked up): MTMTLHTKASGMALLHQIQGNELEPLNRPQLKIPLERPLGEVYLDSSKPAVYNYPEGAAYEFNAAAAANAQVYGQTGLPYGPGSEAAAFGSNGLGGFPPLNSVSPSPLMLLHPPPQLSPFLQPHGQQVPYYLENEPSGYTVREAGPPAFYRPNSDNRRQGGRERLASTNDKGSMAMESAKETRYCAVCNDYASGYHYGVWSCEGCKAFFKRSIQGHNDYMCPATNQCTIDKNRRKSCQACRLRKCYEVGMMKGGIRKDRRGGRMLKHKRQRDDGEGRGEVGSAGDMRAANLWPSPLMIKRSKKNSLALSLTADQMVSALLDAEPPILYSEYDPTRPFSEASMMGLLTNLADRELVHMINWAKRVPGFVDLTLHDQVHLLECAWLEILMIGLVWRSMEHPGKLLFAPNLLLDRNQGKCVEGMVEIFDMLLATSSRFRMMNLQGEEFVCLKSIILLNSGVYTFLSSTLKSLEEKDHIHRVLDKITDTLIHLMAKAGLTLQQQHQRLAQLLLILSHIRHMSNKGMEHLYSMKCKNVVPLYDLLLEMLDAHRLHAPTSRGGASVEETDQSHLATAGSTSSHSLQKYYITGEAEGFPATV
Androgen receptor (Homo sapiens), sequence (P10275 whole entry, looked up): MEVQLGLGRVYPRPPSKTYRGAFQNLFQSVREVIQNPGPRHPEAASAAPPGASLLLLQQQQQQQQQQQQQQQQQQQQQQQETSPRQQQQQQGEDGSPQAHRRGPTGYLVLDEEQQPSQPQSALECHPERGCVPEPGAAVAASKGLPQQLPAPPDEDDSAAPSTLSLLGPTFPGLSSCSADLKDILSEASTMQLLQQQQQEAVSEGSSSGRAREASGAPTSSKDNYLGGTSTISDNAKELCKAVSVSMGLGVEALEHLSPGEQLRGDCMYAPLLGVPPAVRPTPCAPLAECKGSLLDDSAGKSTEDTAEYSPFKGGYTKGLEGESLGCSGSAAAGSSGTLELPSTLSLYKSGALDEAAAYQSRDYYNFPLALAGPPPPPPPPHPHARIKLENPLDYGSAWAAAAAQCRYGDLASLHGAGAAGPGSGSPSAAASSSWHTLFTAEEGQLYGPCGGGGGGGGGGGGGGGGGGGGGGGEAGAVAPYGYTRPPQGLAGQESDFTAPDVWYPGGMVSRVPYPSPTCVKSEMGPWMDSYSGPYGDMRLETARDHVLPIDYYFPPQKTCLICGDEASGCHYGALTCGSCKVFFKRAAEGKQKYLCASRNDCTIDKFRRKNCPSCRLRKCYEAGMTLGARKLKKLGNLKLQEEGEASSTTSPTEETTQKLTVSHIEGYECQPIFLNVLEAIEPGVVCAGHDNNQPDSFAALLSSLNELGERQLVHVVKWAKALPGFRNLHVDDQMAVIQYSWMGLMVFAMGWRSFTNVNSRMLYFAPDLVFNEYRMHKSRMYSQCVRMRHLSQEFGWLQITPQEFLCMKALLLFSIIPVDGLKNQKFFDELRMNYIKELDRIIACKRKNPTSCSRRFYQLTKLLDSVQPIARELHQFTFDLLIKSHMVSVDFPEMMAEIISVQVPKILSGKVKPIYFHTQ

SMILES	Potency [1]	Potency [2]	Potency [3]	Potency [4]	Potency [5]	Potency [6]	Potency [7]	Potency [8]	Potency [9]	outcome [10]
CCOC(=O)Cc1ccccc1	inactive	inactive	inactive	inactive	inactive	inactive	inactive	inactive	–	–
CCOC(=O)CCN(SN(C)C(=O)Oc1cccc2c1OC(C)(C)C2)C(C)C	inactive	inactive	–	inactive	inactive	inactive	inactive	inactive	inactive	–
O=c1[nH]c(Cl)c(Cl)cc1Cl	inactive	inactive	inactive	–	inactive	inactive	inactive	inactive	–	–
[O]=[Cr](=[O])([OH])[O][Cr](=[O])(=[O])[OH]	inactive	inactive	30.9 µM (active) and 54.4 µM (active)	inactive	–	30.9 µM (active) and 30.6 µM (active)	21.9 µM (active) and 30.6 µM (active)	inactive	–	inactive
O=C(CCCCl)c1ccc(F)cc1	inactive	inactive	inactive	inactive	inactive	inactive	inactive	inactive	inactive	–
CCNc1nc(NC(C)C(C)C)nc(SC)n1 (centres undefined)	inactive	inactive	–	inactive	inactive	inactive	inactive	inactive	inactive	–
O=C1C2(Cl)C3(Cl)C4(Cl)C(Cl)(Cl)C5(Cl)C3(Cl)C1(Cl)C5(Cl)C24Cl (centres undefined)	inactive	60.1 µM (active)	inactive and 65.7 µM (active)	inactive	inactive	26.9 µM (active)	37.9 µM (active) and 58.5 µM (active)	inactive	–	–
CC#C[C@]1(O)CC[C@H]2[C@@H]3C[C@H](C)C4=CC(=O)CC[C@]4(C)[C@H]3CC[C@@]21C	inactive	inactive	inactive	inactive	inactive	–	inactive	inactive	inactive	–
Nc1ccc(Cl)cc1C(=O)c1ccccc1F	inactive	inactive	10.6 µM (active)	inactive	inactive	inactive	inactive	inactive	inactive	–
Cc1ccc(C)c2ccccc12	inactive	inactive	inactive	inactive	inactive	inactive	inactive	inactive	–	–
C[C@]12C/C(=C/O)C(=O)C[C@@H]1CC[C@@H]1[C@@H]2CC[C@@]2(C)[C@H]1CC[C@]2(C)O	inactive	inactive	–	inactive	inactive	–	61.7 µM (active)	inactive	inactive	inactive
O=NN(CCO)CCO	inactive	inactive	inactive	inactive	inactive	inactive	inactive	inactive	inactive	–
CCCCC(CC)COC(=O)c1ccccc1C(=O)OCC(CC)CCCC (centres undefined)	inactive	inactive	–	inactive	inactive	inactive	inactive	inactive	inactive	inactive
CC(C)(C)c1ccc(OP(=O)(Oc2ccccc2)Oc2ccccc2)cc1	inactive	inactive	–	inactive	inactive	inactive	inactive	inactive	inactive	–
c1csc(-c2ccc(-c3cccs3)s2)c1	inactive	inactive	–	5.45 µM (active)	inactive	inactive	inactive	9.69 µM (active)	inactive	–
C=CCBr	inactive	inactive	–	inactive	inactive	inactive	inactive	inactive	inactive	–
O=[N+]([O-])c1ccc(CCl)cc1	inactive	inactive	–	inactive	inactive	inactive	inactive	inactive	inactive	–
Oc1ccc(Cl)c(Cl)c1	inactive	inactive	–	inactive	inactive	inactive	inactive	inactive	inactive	–
COC(=O)/C=C(\C)OP(=O)(OC)OC	inactive	inactive	–	inactive	inactive	inactive	inactive	inactive	inactive	–
CCOP(=O)(Sc1ccccc1)Sc1ccccc1	inactive	inactive	–	inactive	inactive	inactive	inactive	inactive	inactive	–
Clc1ccc(C(c2ccc(Cl)cc2)C(Cl)Cl)cc1	inactive	inactive	–	inactive	inactive	–	inactive	inactive	inactive	–
Cc1cc(C2CC2)nc(Nc2ccccc2)n1	inactive	inactive	–	24.3 µM (active)	inactive	48.6 µM (active)	–	inactive	inactive	–
CNC(=O)CSP(=O)(OC)OC	inactive	inactive	–	inactive	inactive	inactive	inactive	inactive	inactive	–
CC(=O)C(Cl)C(=O)N(C)C (centres undefined)	inactive	inactive	–	inactive	–	–	inactive	inactive	inactive	–
C=CCOC(=O)c1ccccc1N	inactive	inactive	–	inactive	inactive	inactive	inactive	inactive	inactive	–

Reference: PubChem BioAssay (Tox21)
